{"source": "PubChem BioAssay AID1159580", "about": "(chemical genetic matrix, 2015)", "experiment": "chemical genetic growth profiling, strain panel (AID 1159580);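 further: tested at 20 µM; growth read once vehicle control cultures reached saturation at 30 °C; 1 = growth at the plate median or of vehicle wells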", "details": "S. cerevisiae deletion strains, growth OD", "note": "Out of some 5,500 compounds screened, about 2,000 (36%) were called active. Another 18% or so got no clear call; they are omitted. The list shows a part of the results. A number with no mark means an inactive call. No stated cut-off is given here; in the data, active means normalized growth mostly below about 0.91 (no sharp cut-off); inconclusive means no clear call, values can overlap the other calls; inactive means mostly above about 0.92.", "data": [{"smiles": "CCC(C)[C@H]1O[C@]2(C=C[C@@H]1C)C[C@@H]1C[C@@H](C/C=C(\\C)[C@@H](OC3C[C@H](OC)C(O[C@H]4C[C@H](OC)[C@@H](O)[C@H](C)O4)[C@H](C)O3)[C@@H](C)/C=C/C=C3\\CO[C@@H]4[C@H](O)C(C)=C[C@@H](C(=O)O1)[C@]34O)O2", "note": "(some centres not stated)", "values": [{"measurement": "normalized growth", "setting": "locus YJR043C, strain POL32, stronger effect = lower value", "value": 0.932}, {"measurement": "normalized growth", "setting": "locus YJR066W, strain TOR1, stronger effect = lower value", "value": 0.973}, {"measurement": "normalized growth", "setting": "locus YJR075W, strain HOC1, stronger effect = lower value", "value": 0.906}, {"measurement": "normalized growth", "setting": "locus YKL009W, strain mrt4, stronger effect = lower value", "value": 1.01}, {"measurement": "normalized growth", "setting": "locus YKL068W, stronger effect = lower value", "value": 0.995}, {"measurement": "normalized growth", "setting": "locus YKL085W, strain MDH1 (second series), stronger effect = lower value", "value": 0.981}, {"measurement": "normalized growth", "setting": "locus YKL085W, strain MDH1, stronger effect = lower value", "value": 0.981}, {"measurement": "normalized growth", "setting": "locus YKL160W, strain elf1, stronger effect = lower value", "value": 0.969}, {"measurement": "normalized growth", "setting": "locus YKR001C, strain vps1, stronger effect = lower value", "value": "0.253 (active)"}, {"measurement": "normalized growth", "setting": "locus YKR026C, strain gcn3, stronger effect = lower value", "value": 0.996}, {"measurement": "normalized growth", "setting": "locus YKR091W, strain srl3, stronger effect = lower value", "value": 0.989}, {"measurement": "normalized growth", "setting": "locus YLL001W, strain dnm1, stronger effect = lower value", "value": 0.983}, {"measurement": "normalized growth", "setting": "locus YLL026W, stronger effect = lower value", "value": "0.886 (active)"}, {"measurement": "normalized growth", "setting": "locus YLL041C, strain sdh2, stronger effect = lower value", "value": 0.98}, {"measurement": "normalized growth", "setting": "locus YLR027C, strain aat2, stronger effect = lower value", "value": 0.936}, {"measurement": "normalized growth", "setting": "locus YLR039C, strain RIC1, stronger effect = lower value", "value": "0.274 (active)"}, {"measurement": "normalized growth", "setting": "locus YLR058C, strain SHM2, stronger effect = lower value", "value": "0.881 (active)"}, {"measurement": "normalized growth", "setting": "locus YLR102C, strain apc9, stronger effect = lower value", "value": 1.02}, {"measurement": "normalized growth", "setting": "locus YLR113W, strain HOG1, stronger effect = lower value", "value": 0.975}, {"measurement": "normalized growth", "setting": "locus YLR221C, strain rsa3, stronger effect = lower value", "value": "0.832 (active)"}, {"measurement": "normalized growth", "setting": "locus YLR258W, strain gsy2, stronger effect = lower value", "value": "0.849 (active)"}, {"measurement": "normalized growth", "setting": "locus YLR262C, strain YPT6 (second series), stronger effect = lower value", "value": "0.418 (active)"}, {"measurement": "normalized growth", "setting": "locus YLR262C, strain YPT6, stronger effect = lower value", "value": "0.214 (active)"}, {"measurement": "normalized growth", "setting": "locus YLR268W, strain sec22, stronger effect = lower value", "value": "0.695 (active)"}, {"measurement": "normalized growth", "setting": "locus YLR320W, strain mms22, stronger effect = lower value", "value": "0.828 (active)"}, {"measurement": "normalized growth", "setting": "locus YLR330W, strain CHS5, stronger effect = lower value", "value": "0.893 (active)"}, {"measurement": "normalized growth", "setting": "locus YLR342W, strain FKS1 (second series), stronger effect = lower value", "value": "0.452 (active)"}, {"measurement": "normalized growth", "setting": "locus YLR342W, strain FKS1, stronger effect = lower value", "value": "0.681 (active)"}, {"measurement": "normalized growth", "setting": "locus YLR357W, strain rsc2, stronger effect = lower value", "value": 1.03}, {"measurement": "normalized growth", "setting": "locus YLR370C, strain arc18, stronger effect = lower value", "value": 0.985}, {"measurement": "normalized growth", "setting": "locus YLR371W, strain rom2, stronger effect = lower value", "value": 1.03}, {"measurement": "normalized growth", "setting": "locus YLR384C, strain iki3, stronger effect = lower value", "value": 1.02}, {"measurement": "normalized growth", "setting": "locus YLR418C, strain cdc73, stronger effect = lower value", "value": "0.824 (active)"}, {"measurement": "normalized growth", "setting": "locus YML016C, strain PPZ1, stronger effect = lower value", "value": 1}, {"measurement": "normalized growth", "setting": "locus YML032C, strain rad52, stronger effect = lower value", "value": 0.915}, {"measurement": "normalized growth", "setting": "locus YML120C, strain ndi1, stronger effect = lower value", "value": 0.955}, {"measurement": "normalized growth", "setting": "locus YML124C, strain tub3, stronger effect = lower value", "value": 1.01}, {"measurement": "normalized growth", "setting": "locus YMR058W, strain fet3, stronger effect = lower value", "value": 1}, {"measurement": "normalized growth", "setting": "locus YMR078C, strain ctf18, stronger effect = lower value", "value": 0.98}, {"measurement": "normalized growth", "setting": "locus YMR125W, strain sto1, stronger effect = lower value", "value": 1.03}, {"measurement": "normalized growth", "setting": "locus YMR129W, stronger effect = lower value", "value": 0.996}, {"measurement": "normalized growth", "setting": "locus YMR205C, strain PFK2, stronger effect = lower value", "value": "0.77 (active)"}, {"measurement": "normalized growth", "setting": "locus YMR223W, strain ubp8, stronger effect = lower value", "value": 0.953}, {"measurement": "normalized growth", "setting": "locus YMR231W, strain pep5, stronger effect = lower value", "value": 0.984}, {"measurement": "normalized growth", "setting": "locus YMR307W, strain GAS1, stronger effect = lower value", "value": "0.323 (active)"}, {"measurement": "normalized growth", "setting": "locus YNL067W, strain RPL9B, stronger effect = lower value", "value": 0.904}, {"measurement": "normalized growth", "setting": "locus YNL071W, strain lat1, stronger effect = lower value", "value": "0.824 (active)"}, {"measurement": "normalized growth", "setting": "locus YNL153C, strain GIM3, stronger effect = lower value", "value": "0.821 (active)"}, {"measurement": "normalized growth", "setting": "locus YNL183C, strain NPR1, stronger effect = lower value", "value": 0.926}, {"measurement": "normalized growth", "setting": "locus YNL209W, strain ssb2, stronger effect = lower value", "value": 0.937}, {"measurement": "normalized growth", "setting": "locus YNL233W, strain BNI4, stronger effect = lower value", "value": "0.849 (active)"}, {"measurement": "normalized growth", "setting": "locus YNL248C, strain rpa49, stronger effect = lower value", "value": 0.926}, {"measurement": "normalized growth", "setting": "locus YNL250W, strain rad50, stronger effect = lower value", "value": 1.02}, {"measurement": "normalized growth", "setting": "locus YNL271C, strain bni1, stronger effect = lower value", "value": 1.01}, {"measurement": "normalized growth", "setting": "locus YNL298W, strain CLA4, stronger effect = lower value", "value": 1.04}, {"measurement": "normalized growth", "setting": "locus YNL307C, strain MCK1, stronger effect = lower value", "value": "0.46 (active)"}, {"measurement": "normalized growth", "setting": "locus YNL322C, strain KRE1 (second series), stronger effect = lower value", "value": 0.935}, {"measurement": "normalized growth", "setting": "locus YNR049C, strain mso1, stronger effect = lower value", "value": 0.987}, {"measurement": "normalized growth", "setting": "locus YNR052C, strain pop2, stronger effect = lower value", "value": 0.952}, {"measurement": "normalized growth", "setting": "locus YOL012C, strain htz1", "value": 0.305}, {"measurement": "normalized growth", "setting": "locus YOL147C, strain pex11, stronger effect = lower value", "value": 0.935}, {"measurement": "normalized growth", "setting": "locus YOR001W, strain rrp6, stronger effect = lower value", "value": 1}, {"measurement": "normalized growth", "setting": "locus YOR061W, strain CKA2, stronger effect = lower value", "value": 0.891}, {"measurement": "normalized growth", "setting": "locus YOR069W, strain VPS5, stronger effect = lower value", "value": "0.92 (active)"}, {"measurement": "normalized growth", "setting": "locus YOR070C, strain gyp1, stronger effect = lower value", "value": "0.837 (active)"}, {"measurement": "normalized growth", "setting": "locus YOR080W, strain dia2, stronger effect = lower value", "value": 0.997}, {"measurement": "normalized growth", "setting": "locus YOR083W, strain WHI5, stronger effect = lower value", "value": 0.901}, {"measurement": "normalized growth", "setting": "locus YOR106W, strain vam3, stronger effect = lower value", "value": 0.984}, {"measurement": "normalized growth", "setting": "locus YOR136W, strain idh2, stronger effect = lower value", "value": 0.936}, {"measurement": "normalized growth", "setting": "locus YOR144C, strain elg1, stronger effect = lower value", "value": 0.97}, {"measurement": "normalized growth", "setting": "locus YOR184W, strain ser1, stronger effect = lower value", "value": "0.698 (active)"}, {"measurement": "normalized growth", "setting": "locus YOR231W, strain MKK1, stronger effect = lower value", "value": 0.945}, {"measurement": "normalized growth", "setting": "locus YOR265W, strain rbl2, stronger effect = lower value", "value": 0.98}, {"measurement": "normalized growth", "setting": "locus YOR270C, strain vph1, stronger effect = lower value", "value": "0.59 (active)"}, {"measurement": "normalized growth", "setting": "locus YOR290C, strain snf2, stronger effect = lower value", "value": "0.864 (active)"}, {"measurement": "normalized growth", "setting": "locus YOR316C, strain cot1, stronger effect = lower value", "value": 1.01}, {"measurement": "normalized growth", "setting": "locus YPL051W, strain arl3, stronger effect = lower value", "value": "0.676 (active)"}, {"measurement": "normalized growth", "setting": "locus YPL055C, strain LGE1, stronger effect = lower value", "value": "0.627 (active)"}, {"measurement": "normalized growth", "setting": "locus YPL078C, strain atp4, stronger effect = lower value", "value": 0.982}, {"measurement": "normalized growth", "setting": "locus YPL106C, strain sse1, stronger effect = lower value", "value": "1.38 [resistant] (active)"}, {"measurement": "normalized growth", "setting": "locus YPL240C, strain hsp82, stronger effect = lower value", "value": 0.931}, {"measurement": "normalized growth", "setting": "locus YPL256C, strain CLN2, stronger effect = lower value", "value": 0.955}, {"measurement": "normalized growth", "setting": "locus YPR119W, strain clb2, stronger effect = lower value", "value": 1.02}, {"measurement": "normalized growth", "setting": "locus YPR141C, strain kar3, stronger effect = lower value", "value": 0.997}, {"measurement": "normalized growth", "setting": "locus YPR163C, strain tif3, stronger effect = lower value", "value": "0.897 (active)"}, {"measurement": "normalized growth", "setting": "locus YPR167C, strain met16, stronger effect = lower value", "value": "0.862 (active)"}, {"measurement": "normalized growth", "setting": "strain wtn01, stronger effect = lower value", "value": "0.76 (active)"}]}]}
